The target in experiment [1] is Protein phosphatase 1D (Homo sapiens) (UniProt O15297). Kind of experiment: Rhodamine-PBP qHTS Assay for Modulators of WT P53-Induced Phosphatase 1 (WIP1) (AID 1347425). Further: % of control where 0% means no effect. An outline of the steps:
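5 nM WIP1 + 10 uM Rh-PBP, 50 mM Tris pH 7.5, 30 mM MgCl2, 1 mM TCEP, 0.1 mM EGTA, BSA; cpds pinned, 1 hr RT; + 10 uM phosphopeptide; fluorescence 1-min reads x 11 min; delta = f1 - f0.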
(In general: qHTS replaces the single test concentration by a dilution series.)

A short description of experiment [2]: Primary qHTS for inhibitors of La Crosse Virus (LACV) - induced cell death in SH-SY5Y cells (AID 1508616). Further: potency means the concentration at half of the fitted maximal effect. An outline of the steps:
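Screening measures cell viability in LACV-infected SH-SY5Y cultures. Compound was added before virus (0.01 MOI), and ATP was detected by luminescence 6 days later.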

The target in experiment [3] is Calcium and integrin-binding protein 1 (Homo sapiens) (UniProt Q99828). Kind of experiment: Primary qHTS for Identification of Calcium Integrin Binding Protein 1 (CIB1) Competitor (AID 1508620).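 Further: GST tagged CIB1 binding a fluorescein labelled alphaIIb integrin peptide tracer; top concentration of the series differs between compounds; on the % scale 0 is the no-effect control and ±100 the full control effect.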 The procedure, abridged: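 CIB1-GST (1 uM final) and compound incubated 15 min at room temperature before adding FITC-alphaIIb peptide tracer (100 nM final). Competition for binding read by fluorescence polarization (ex 480, em 540) after another 15 min at room temperature.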
Chain of Calcium and integrin-binding protein 1 (Homo sapiens) (Q99828 whole entry, looked up): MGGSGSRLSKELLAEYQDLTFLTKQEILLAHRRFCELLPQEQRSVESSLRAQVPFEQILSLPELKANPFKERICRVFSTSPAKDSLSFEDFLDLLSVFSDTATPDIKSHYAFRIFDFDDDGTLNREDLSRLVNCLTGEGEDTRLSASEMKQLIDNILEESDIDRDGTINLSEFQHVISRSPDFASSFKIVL

Experiment [4] in a line: Primary qHTS for small molecule stabilizers of the endoplasmic reticulum resident proteome: Secreted ER Calcium Modulated Protein (SERCaMP) assay (AID 1508630). Further: on the % scale 0 is the no-effect control and ±100 the full control effect. The procedure, abridged:
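The SH-SY5Y reporter protocol was run at 3 concentrations up to 38.3 uM (primary) or 11 concentrations (follow-up): 16 h compound, 100 nM thapsigargin for 4 h, then extracellular luciferase luminescence.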

Experiment [5] can be described thus: A High-Content qHTS Against Drug Library for the Identification of Small Molecules that Inhibit DYT1 Early Onset Primary Dystonia-Associated Cell Pathology (AID 1645839; calls by dose curve; further: series mostly up to about 46 µM). The procedure, abridged: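 High-content imaging quantified EGFP-TorsinA mislocalization in HEK293-derived cells inducibly expressing DYT1 mutant torsinA, after 48 h exposure to compound given together with tetracycline induction. Cell count served as a toxicity channel alongside %pathology.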

Experiment [6] in a line: Primary qHTS for inhibitors of SARS-S pseudo-typed particle cell entry (AID 1479145; calls by dose curve; further: nearly all actives have a fitted effect of over 45% in size).
The nature of experiment [7]: Primary qHTS for inhibitors of MERS-S pseudo-typed particle cell entry (AID 1479149; calls by dose curve; further: nearly all actives have a fitted effect of over 60% in size).
Experiment [8] concerns the target Calcium and integrin-binding protein 1 (Homo sapiens) (UniProt Q99828). Kind of experiment: Validation qHTS for Identification of Calcium Integrin Binding protein 1 (CIB1) Competitor (AID 1508618). Further: on the % scale 0 is the no-effect control and ±100 the full control effect. The procedure, abridged: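 Displacement of FITC-alphaIIb peptide (100 nM) from CIB1-GST (1 uM) is monitored by polarization in quantitative HTS format; buffer carries 5 mM CaCl2 and 125 mM NaCl at pH 7.4, incubations are at room temperature.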

Experiment [9] has as its target Cytochrome P450 2D6 (Homo sapiens) (UniProt P10635). Kind of experiment: Cytochrome P450 family 2 subfamily D member 6 (CYP2D6) small molecule antagonists: luciferase biochemical (cell-free) qHTS assay (AID 1645840; active means well fitted curve in the direction sought with a large enough effect in the repeat runs; an effect the other way counts as inactive or inconclusive; further: nearly all actives have a fitted effect of over 55% in size; further: potency means the concentration at half of the fitted maximal effect). An outline of the steps:
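P450-Glo CYP2D6 system: proluciferin substrate converted by enzyme to luciferin, read by luminescence proportional to activity. Enzyme-substrate mix with compound 10 min at room temperature, then NADPH regeneration 1 h before detection reagent.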

Experiment [10] is described as follows: Primary qHTS for Huh7 cytotoxicity: counterscreen for inhibitors of MERS-S pseudotyped particle cell entry (AID 1479147; calls by dose curve).
Experiment [11] in a line: Primary qHTS for Vero E6 cytotoxicity: counterscreen for inhibitors of SARS-S pseudo-typed particle cell entry (AID 1479150; calls by dose curve).
Experiment [12] can be described thus: Counterscreen qHTS for small molecule stabilizers of the endoplasmic reticulum resident proteome: GLuc-NoTag assay (AID 1508627).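 Further: SH-SY5Y cells given compound then 100 nM thapsigargin to empty ER calcium; series mostly up to about 76 µM; 0% = thapsigargin alone and -100% = DMSO vehicle control.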 The procedure, abridged:
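Counterscreen line: SH-SY5Y-GLuc-NoTag cells, treated with compound 19 hr before a 4 hr, 100 nM thapsigargin calcium depletion. Secreted Gaussia luciferase in the medium was measured by luminescence after coelenterazine was added (0.07x final), with cells unlysed.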
On the technique in general: The purpose of a counterscreen is to sort out artefacts and off-target activity.

Experiment [13] in a line: Confirmatory qHTS for small molecule stabilizers of the endoplasmic reticulum resident proteome: Secreted ER Calcium Modulated Protein (SERCaMP) assay (AID 1508628). Further: series mostly up to about 76 µM; on the % scale 0 is the no-effect control and ±100 the full control effect; nearly all actives have a fitted effect of over 40% in size. The procedure, abridged:
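GLuc-SERCaMP-expressing SH-SY5Y cells, pretreated 16 h with compound, are challenged with thapsigargin to empty ER calcium stores; after 4 h, coelenterazine is added directly to the medium and luminescence is imaged.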

The nature of experiment [14]: Cell Viability qHTS for small molecule stabilizers of the endoplasmic reticulum resident proteome (AID 1508629).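 Further: human SH-SY5Y neuroblastoma cells carrying the GLuc-SERCaMP reporter; compound exposure about 46 h in total before the viability read; on the % scale 0 is the no-effect control and ±100 the full control effect.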 To be noted: cell viability counter-screen, 100 nM thapsigargin for final 4 h.

Records with an inconclusive call do not appear. A number with no mark means an inactive call. Calls of active or inactive are those of the source. Unless noted, the call rests on the fitted dose curve; in most records, active means well fitted curve in the direction sought with a large enough effect; inconclusive means small, poorly fitted or top-dose-only effect, or another doubt; inactive means no such curve, though single readings can be large; an effect the other way counts as inactive or inconclusive.

Chain of Cytochrome P450 2D6 (Homo sapiens) (P10635 whole entry, looked up): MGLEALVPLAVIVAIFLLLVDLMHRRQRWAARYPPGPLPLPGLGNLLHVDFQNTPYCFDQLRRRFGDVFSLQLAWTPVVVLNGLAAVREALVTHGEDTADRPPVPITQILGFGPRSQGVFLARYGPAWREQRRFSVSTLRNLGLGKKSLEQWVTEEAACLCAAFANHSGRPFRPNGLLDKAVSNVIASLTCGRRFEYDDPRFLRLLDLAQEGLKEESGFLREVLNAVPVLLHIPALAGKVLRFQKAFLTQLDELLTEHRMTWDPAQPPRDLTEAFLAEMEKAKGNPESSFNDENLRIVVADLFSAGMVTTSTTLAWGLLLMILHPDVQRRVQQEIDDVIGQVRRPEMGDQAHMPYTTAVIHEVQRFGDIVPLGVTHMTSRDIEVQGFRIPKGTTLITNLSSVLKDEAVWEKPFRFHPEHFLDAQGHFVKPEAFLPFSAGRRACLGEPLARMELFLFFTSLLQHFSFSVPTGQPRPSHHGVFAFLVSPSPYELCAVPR
Chain of Protein phosphatase 1D (Homo sapiens) (O15297 whole entry, looked up): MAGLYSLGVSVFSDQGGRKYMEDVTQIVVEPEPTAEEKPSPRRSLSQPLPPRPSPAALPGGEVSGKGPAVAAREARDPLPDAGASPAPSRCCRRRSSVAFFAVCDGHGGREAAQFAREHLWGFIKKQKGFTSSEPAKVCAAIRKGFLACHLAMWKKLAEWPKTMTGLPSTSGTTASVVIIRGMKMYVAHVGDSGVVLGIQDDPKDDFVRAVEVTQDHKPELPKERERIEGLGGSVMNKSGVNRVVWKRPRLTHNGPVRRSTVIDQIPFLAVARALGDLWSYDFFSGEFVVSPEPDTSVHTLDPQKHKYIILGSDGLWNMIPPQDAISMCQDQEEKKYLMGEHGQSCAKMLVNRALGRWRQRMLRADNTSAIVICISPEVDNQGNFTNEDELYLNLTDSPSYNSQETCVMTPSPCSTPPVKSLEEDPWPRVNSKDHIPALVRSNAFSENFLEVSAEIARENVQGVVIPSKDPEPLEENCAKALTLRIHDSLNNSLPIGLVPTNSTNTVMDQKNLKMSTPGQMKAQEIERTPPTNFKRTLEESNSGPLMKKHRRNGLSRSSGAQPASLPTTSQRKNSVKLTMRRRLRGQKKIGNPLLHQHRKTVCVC

For the compound `Cc1ccc2c(c1)C1CN(C)CCC1N2` (stereo not given), the compound was called inactive in [1] and in [4]. In addition, the Potency result in [2], in [3] and in [5] was “inactive” each time.
For `CN1C(=S)CN=C(c2ccccc2)c2cc(Cl)ccc21`, the compound was called inactive in experiment [1] and in experiment [4]. The Potency result in experiment [2], in experiment [3] and in experiment [5] was “inactive” throughout.
Take `C=C(C)[C@H]1Cc2c(ccc3c2O[C@@H]2COc4cc(OC)c(OC)cc4[C@@H]2C3=O)O1`: the outcome in [1] and in experiment [4] was inactive. Further, the Potency entry in experiment [6], in experiment [7], in experiment [8], in experiment [3] and in [9] was “inactive” each time. Also, in [2], the Potency is 316 nM (active).
Regarding `FC(F)(F)c1cccc(C2=CCN(CCc3ccc4ccccc4c3)CC2)c1`, the call in [1] and in [4] was inactive. The Potency result in [6], in experiment [10], in experiment [7], in experiment [11], in experiment [2] and in experiment [3] was “inactive” throughout. In addition, the Potency result in experiment [5] was “inactive”. Further, the Potency in experiment [9] is 0.0098 µM (active).
As to `OCCOc1ccccc1`, the outcome in experiment [1] was inactive. In addition, the Potency result in experiment [6], in [10], in [7], in experiment [11], in experiment [2] and in [3] was “inactive” in each case. The Potency entry in experiment [5] is “inactive”.
For the compound `CC(C)(C)CC(C)(C)c1ccc(O)cc1`, the call in experiment [1] and in [4] was inactive. The Potency entry in experiment [6], in experiment [10], in experiment [7], in experiment [2], in experiment [3] and in experiment [5] was “inactive” in each case. The Potency in experiment [9] was 36.6 µM (active).
In the case of `Cc1ccc(-c2nc3ccc(C)cn3c2CC(=O)N(C)C)cc1`, the compound was classed as inactive in [1] and in experiment [4]. The Potency result in [2], in [3] and in [5] was “inactive” each time.
In the case of `C[C@]12C/C(=C/O)C(=O)C[C@@H]1CC[C@@H]1[C@@H]2CC[C@@]2(C)[C@H]1CC[C@]2(C)O`, the outcome in [1] was inactive. Besides, the Potency entry in [2] and in experiment [3] was “inactive” in each case.
As to `C=CCN1CC[C@]23c4c5ccc(O)c4O[C@H]2C(=O)CC[C@@]3(O)[C@H]1C5`, the call in [1] and in experiment [4] was inactive. Besides, the Potency entry in experiment [6], in [10], in experiment [7], in experiment [11], in experiment [2] and in experiment [3] was “inactive” each time. Besides, the Potency result in [5] is “inactive”.
In the case of `CC(C)CC(N(C)C)C1(c2ccc(Cl)cc2)CCC1` (stereo not given), the compound was called inactive in experiment [1] and in experiment [4]. The Potency result in experiment [2], in experiment [3], in experiment [12], in experiment [13] and in experiment [5] was “inactive” each time. In addition, the max response in [14] is 6.57%.

The values above are taken from PubChem BioAssay (NCATS).
